Laboratory results published in PubChem BioAssay (NCI).
This is part of a sample that, as a whole, favours compounds with a hit. Of some 83,000 tested, about 20% had one in any assay.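 Single-dose data. Exposure time 48 hours. Values below 10 considered active.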 A number with no mark means an inactive call. Activity calls are given as the source filed them.

What follows are molecules tested on HCT-116 colon (assay: NCI-60 one-dose screen, 48 h (100 = growth as untreated, 0 = no growth, -100 = all killed)). Details: 10 µM unless noted.
Protocol: Growth inhibition of the HCT-116 human tumor cell line is measured as a screen for anti-cancer activity. Cells are grown in 96 well plates and exposed to the test compound for 48 hours. Compounds are tested at a single concentration, which is 10^-5 M for most compounds. The reported endpoint is percent growth (GI% or GIPRCNT), where numbers from 0 - 100% represent growth inhibition, and numbers from -100% - 0 represent cell death. For example, a value of 40 represents 60% growth inhibition. A value of 0 means no net growth occurred over the course of the experiment. A value of -40 indicates 40% of cells at the beginning of the experiment died by the end of the experiment. A value of -100 means all cells are dead at the end of the experiment.
NCI-60 Human Tumor Cell Lines Screen was performed using the standard one-dose NCI protocol, which is described in more detail at https://dtp.cancer.gov/discovery_development/nci-60/default.htm.
Compounds with GIPRCNT values below 10 were considered active. Activity score was based on GIPRCNT using the following formula: […]
Score is 0 for GIPRCNT values of 100 or above, 50 for GIPRCNT values of 0, and 100 for GIPRCNT values of -100.

Question: For `COc1ccc(C2CC(c3ccc(OC)cc3OC)=NN2c2ccc(S(N)(=O)=O)cc2)cc1` (stereo not given), which growth is on record?
Answer: 62.8%

Question: How did the growth turn out when `O=C(CSc1nc2ccccc2[nH]1)Nc1ccc(-c2nc3ccccc3s2)c(Cl)c1` was run?
Answer: -90.2% (active)

Question: With `COc1ccc(-c2ccc(-c3ccc(C(=N)N)s3)s2)cc1Cl` as the molecule, how does the growth read?
Answer: -95.8% (active)

Question: How did the growth turn out when `O=C(O)Cc1cccc(=O)c(O)c1C(=O)O` was run?
Answer: 102%

Question: How did the growth turn out when `NC(=S)N/N=C1\CCCC(C(F)(F)F)C1` (stereo not given) was run?
Answer: 8.77% (active)

Question: `Cn1cc(-c2cnc3ccc(NC(=O)Nc4ccc(F)c(Br)c4)cc3n2)cn1` was tested. Which growth did it give?
Answer: 22%

Question: How did the growth turn out when `CC(C)(C)n1cc(-c2ccnc(NCCCNS(=O)(=O)c3ccc(F)cc3)c2)c(-c2cccc(O)c2)n1` was run?
Answer: 32%

Question: With `Clc1cccc(-c2cc(-c3ccc4c(c3)OCCO4)[nH]n2)c1` as the molecule, how does the growth read?
Answer: 26.3% [25 µM]

Question: How did the growth turn out when `O=c1ccn(C2CC(O)C(O)C(CO)O2)c(=O)[nH]1` (stereo not given) was run?
Answer: 107%

Question: Which growth does the source give for `O=c1[nH]c2ccc(Br)cc2c2c1C(c1ccc(Cl)cc1)c1c(ncn3nc(-c4ccco4)nc13)O2` (stereo not given) here?
Answer: 67.5%

Question: With `COc1ccc(-c2nc3sc(-c4cc(OC)c(OC)c(OC)c4)nn3c2/C=C2/C(=O)Nc3ccc(F)cc32)cc1` as the molecule, how does the growth read?
Answer: 29.7%

Question: With `O=c1c2sc3ncccc3c2nnn1-c1ccccc1` as the molecule, how does the growth read?
Answer: 113%

Question: With `Cc1ccc(S(=O)(=O)n2cc(C(=O)C(=O)N3CCOCC3)c3ccccc32)cc1` as the molecule, how does the growth read?
Answer: 87.1%

Question: With `COc1ccc(-n2c(=O)sc3c(Cl)nc(C)nc32)c(OC)c1` as the molecule, how does the growth read?
Answer: 64.7%

Question: `O=S(=O)(CC(O)(c1ccccc1)c1ccccc1)CC(O)(c1ccccc1)c1ccccc1` was tested. Which growth did it give?
Answer: 77.7%

Question: Which growth does the source give for `COc1ccc(S(=O)(=O)Nc2cc(/C=C\c3cc(OC)c(OC)c(OC)c3)cc(OC)c2OC)cc1` here?
Answer: 5.64% (active)

Question: How did the growth turn out when `O=C(Nc1ccncc1)C(=O)c1cn(S(=O)(=O)c2ccc(Cl)cc2)c2ccccc12` was run?
Answer: 15.3%

Question: With `C=C[C@@H]1C[C@@H]2Cc3c(C)cc(C)cc3N1O2` as the molecule, how does the growth read?
Answer: 104%

Question: How did the growth turn out when `COc1cccc(CC(C)=C(c2ccc(OCCN(C)C)cc2)c2ccc(OCCN(C)C)cc2)c1` was run?
Answer: -74.3% (active)

Question: How did the growth turn out when `O=C(Nc1ccncc1)C(=O)c1cn(S(=O)(=O)c2ccc(Oc3ccccc3)cc2)c2ccccc12` was run?
Answer: 87.9%

Question: `Cc1nn(-c2ccc([N+](=O)[O-])cc2)c2ncnc(NCCc3ccccc3)c12` was tested. Which growth did it give?
Answer: 92.5%

Question: `Cn1ncc2c(Sc3ccc(Cl)cc3)ncnc21` was tested. Which growth did it give?
Answer: 103%

Question: For `COc1cccc(/C=C2\Oc3cc(OCCCN4CCCC4)ccc3C2=O)c1`, which growth is on record?
Answer: 21.1%

Question: For `COc1ccc(/C=C2\Oc3cc(OCCCN4CCCC4)ccc3C2=O)c(OC)c1`, which growth is on record?
Answer: 10.6%

Question: Which growth does the source give for `C1=Cc2ccccc2N(c2nnc(-c3ccccc3)o2)c2ccccc21` here?
Answer: 66.6%

Question: With `CC(C)(C)n1cc(-c2ccnc(NCCCNS(=O)(=O)c3cccc(F)c3)c2)c(-c2cccc(O)c2)n1` as the molecule, how does the growth read?
Answer: 47.1%

Question: `COc1ccc(/C=C2\CN(Cc3cn(CCNc4ccnc5cc(Cl)ccc45)nn3)C/C(=C\c3ccc(OC)c(OC)c3)C2=O)cc1OC` was tested. Which growth did it give?
Answer: -85.3% (active)

Question: `COc1cc(NCCCCCN)c2ncccc2c1` was tested. Which growth did it give?
Answer: 89.1%

Question: With `COc1cc(C2CC(c3ccc4c(c3)OCO4)=NN2C=O)cc(OC)c1OC` (stereo not given) as the molecule, how does the growth read?
Answer: 20.6%

Question: For `COc1ccc(/C(C#N)=C/c2cc(OC)c(OC)c(OC)c2)cc1`, which growth is on record?
Answer: 20.2%

Question: Which growth does the source give for `COc1ccc(Nc2[nH]n3c(=O)cc(-c4ccccc4)nc3c2C(=O)Nc2ccc(C)cc2)c(OC)c1` here?
Answer: 84.2%

Question: With `COc1cc2c(=O)n(C3CCCCCC3)c3c4cc[nH]c4ncc3c2cc1OC` as the molecule, how does the growth read?
Answer: 72.6%

Question: `NC1=NC(SCc2ccccc2CCl)c2ncn(Cc3ccccc3CCl)c2N1` (stereo not given) was tested. Which growth did it give?
Answer: 7.53% (active)

Question: `COc1ccc(CCNC2=CC(=O)CCC2)cc1OC` was tested. Which growth did it give?
Answer: 106%

Question: Which growth does the source give for `O=C1CS/C(=N\Nc2cc(=O)[nH]c3ccccc23)N1c1ccccc1` here?
Answer: 89.7%

Question: How did the growth turn out when `CC1(C)C(=O)/C(=C\c2ccc(C(F)(F)F)cc2)C[C@]2(C)[C@H]3CC[C@@H]4[C@H]5[C@H](C(=O)/C=C/c6ccc(C(F)(F)F)cc6)CC[C@]5(CO)CC[C@@]4(C)[C@]3(C)CC[C@@H]12` was run?
Answer: 82.6%

Question: `O=C1NN(C(=O)c2ccc(Cl)cc2)C(c2ccccc2)=N/C1=C\c1cn(-c2ccccc2)nc1-c1ccccc1` was tested. Which growth did it give?
Answer: 82.4%

Question: How did the growth turn out when `CN(C[C@H]1Cc2c(cccc2N2CCN(c3ncccn3)CC2)CN1)[C@H]1CCCc2cccnc21` was run?
Answer: 19.6%

Question: Which growth does the source give for `Cc1cc(C2=NNC(=O)Cc3cc4c(cc32)OCCO4)cc(C)c1N` here?
Answer: 20.4%

Question: Which growth does the source give for `CC12CCC3C4(C)COC(c5ccco5)OC4CCC3(C)C1CC(C1=CCOC1=O)O2` (stereo not given) here?
Answer: 104%
